HCV inh: qHTS Assay for Inhibitors of Hepatitis C Virus (HCV) | Huh7.5.1 HCVcc-Cre infection, luciferase reporter, 44 h | Potency, µM (highest dose often 41.8 µM), without a hit: at the highest dose activity change, negative = inhibition, actives largely listed as inhibitors | 340,000 compounds, 3.4% hits | AID 651820, 2012; note: potency is the fitted concentration of half-maximal effect; % is set by controls: 0 for no effect and ±100 for the full control effect
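Whole-lifecycle infectious HCVcc-Cre system; cells 1,000/well, compound then virus (~0.5 moi) added 4 h after plating, 44 h culture. Luciferase read 15 sec following 15 min substrate incubation, room temp.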
AMA1 RON2 block: qHTS for Inhibitors of AMA1-RON; Towards Development of Antimalarial Drug Lead: Primary Screen; Plasmodium falciparum AMA1 (3D7) - RON2 peptide interaction; AlphaScreen AMA1-biotinylated RON2 peptide binding; Potency, µM (highest dose often 58.2 µM), for the others: top-dose activity change, negative = inhibition, usual class: inhibitors; 360,000 compounds, 0.2% hits; AID 720542, 2013;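 note: potency is the fitted concentration of half-maximal effect; 0% = vehicle wells and -100% = peptide control; nearly all actives have a fitted effect of over 45% in size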
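AMA1 (3D7) with his tag at 25 nM final met compounds first, then biotinylated RON2 peptide at 25 nM; detection used donor plus acceptor beads, 10 µg/mL apiece, read by AlphaScreen after 30 min at room temperature.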
Shiga toxin inh: A qHTS for Small Molecule Inhibitors of Shiga Toxin | 290,000 compounds, 9.2% hits | Vero cells, Shiga toxin protein synthesis inhibition reporter | inhibition, % at 38.7 µM | AID 2315, 2010; in the data active = inhibition mostly above about 28%, no sharp cut-off; inactive = mostly below about 43%; note: 0% is about no effect
Cycloheximide cs: Cycloheximide Counterscreen for Small Molecule Inhibitors of Shiga Toxin. cell reporter, cycloheximide protein synthesis inhibition counterscreen. max response, %. 300,000 compounds, 12% hits. AID 2314, 2010; in the data active = max response mostly above about 13%, no sharp cut-off; inactive = mostly below about 14%; note: read at 38.3 µM for the half of the compounds with a filed dose; 0% is about no effect
Pf growth 96h: Primary qHTS for delayed death inhibitors of the malarial parasite plastid, 96 hour incubation | P. falciparum luciferase reporter growth, 96 h | 320,000 compounds, 6.9% hits | Potency, µM (top dose mostly 28.7 µM), inactives show top-dose activity change, negative = inhibition, most hits filed as inhibitors; note: potency is the fitted concentration of half-maximal effect; % is set by controls: 0 for no effect and ±100 for the full control effect
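Parasite growth measured via integrated firefly luciferase reporter in P. falciparum. Infected erythrocytes at 2% hematocrit, 0.05% parasitemia final were treated 96 hours at 37 C under 5% CO2, and luminescence was read.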
Pf growth 48h: Primary qHTS for delayed death inhibitors of the malarial parasite plastid, 48 hour incubation; P. falciparum luciferase growth in erythrocytes, 48 h; Potency, µM (titrated, usually from 28.7 µM), inactives show top-dose activity change, negative = inhibition, most hits filed as inhibitors; 310,000 compounds, 5.9% hits; AID 504832, 2011; note: potency is the fitted concentration of half-maximal effect; % is set by controls: 0 for no effect and ±100 for the full control effect
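Compounds are pin-transferred into medium, infected erythrocytes (2% hematocrit, 0.1% parasitemia final) are added, and plates sit one parasite generation at 37 C in 5% CO2. Detection reagent is then added and luminescence measured.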
* marks the source's active call; other numbers are inactive results; i = inactive; ? = inconclusive; . = no result given. This is a sample that favours compounds with a hit; in the whole collection about 21% have one here. Unless noted, calls come from the whole dose curve; as a rule, active = well fitted curve in the direction sought with a large enough effect; inconclusive = small, poorly fitted or top-dose-only effect, or another doubt; inactive = no such curve, though single readings can be large; an effect the other way counts as inactive or inconclusive.

SMILES	HCV inh	AMA1 RON2 block	Shiga toxin inh	Cycloheximide cs	Pf growth 96h	Pf growth 48h
COc1ccc2c(C)c(Cl)c(=O)oc2c1	-7%	-12%	2	-2	-12%	0%
O=C(COC(=O)COc1ccc(Cl)cc1Br)NCc1cccs1	8%	1%	-17	2	27%	17%
O=C(NC(=S)N(CCO)Cc1ccccc1)c1ccc(F)cc1Cl	-3%	87%	-5	-5	-7%	-5%
CCNc1oc(COc2ccccc2F)nc1C#N	3%	-5%	107*	26*	.	54%
COc1ccc(NC(=O)CCc2nc3ccccc3s2)c(OC)c1	-21%	37%	10	12	-4%	?
O=C(Cc1cccs1)N1CCN=C1SCc1cccc(F)c1	1%	0%	-5	1	19%	-7%
Cc1c(C(=O)NCc2cccnc2)oc2ccc(S(=O)(=O)N3CCCCC3)cc12	?	1%	1	-4	?	5.2µM*
CSc1nnc(Nc2ccccc2C)s1	-7%	-3%	12	16*	9.3µM*	.
O=c1c2c(nc3cc(-c4cccc(Cl)c4)[nH]n13)CCC2	?	-7%	52*	23	?	31%
C=CCN(CC=C)c1nc2ccccc2nc1C(C#N)C(=O)OC(C)C (centres undefined)	?	-9%	12	-2	?	10µM*
C[C@H](O)[C@@H]1C(=O)N2CCc3c([nH]c4ccccc34)[C@@H]2C[C@@H]1N(C)S(=O)(=O)c1ccccc1	.	-13%	.	.	.	.
CCOc1ccc(/C=N/NC(=O)c2ccoc2C)cc1OC	-3%	28%	77*	79*	?	-14%
COc1cccc(-c2cc(C(=O)N3CCN(c4ccc(F)cc4)CC3)no2)c1	-5%	11%	-17	-2	17%	11%
COCCCn1c(SCC(=O)Nc2ccc(C)cc2)nc2ccccc2c1=O	4%	-5%	56*	13	25%	25%
O=C(COC(=O)/C=C/c1cccc(Cl)c1Cl)Nc1ccc2[nH]c(=O)[nH]c2c1	14%	-8%	.	.	27%	4%
O=C(Nc1ccc(NC(=O)c2cc3ccccc3o2)cc1)c1ccc2c(c1)OCCO2	?	-4%	8	12	i	?
COc1cccc(-n2c(SCC(=O)NCc3ccco3)nnc2-c2c[nH]c3ccccc23)c1	-5%	-9%	17	11	?	?
CCCCCCSc1ccc([C@@H]2[C@H]3C(=O)N(CC)C(=O)[C@H]3[C@]3(C(=O)OC)CCCN23)cc1	-1%	-6%	.	.	10µM*	?
CCOc1ccccc1CN1CCNC(=O)C1CC(=O)N(C)CCc1ccccn1 (centres undefined)	-3%	-13%	3	8	?	-4%
CCC(CC)C(=O)NCCc1cc2c(C)ccc(C)c2[nH]c1=O	4%	-8%	-5	0	49%	8%
CC1(C)CC(=O)C(N=Nc2cccc([N+](=O)[O-])c2)=C(O)C1	0%	-14%	63*	45*	33%	9%
O=C(NCCN1CCOCC1)c1cnn2c(-c3ccccc3)cc(-c3ccccc3)nc12	11µM*	57%	-27	-3	10µM*	?
Clc1nc2ccccc2cc1/C=N/Nc1nc2ccccc2[nH]1	-9%	98%	21	41*	?	0.52µM*
CCS(=O)(=O)/N=C(\N)c1ccccc1	3%	10%	22	30*	38%	8%
CC(C)(C)c1ccc(C(=O)NCCC(=O)N2CCN(c3ncccn3)CC2)cc1	0%	8%	5	-1	.	-20%
COc1cc(/C=C2\C(=N)N3N=C(S(C)(=O)=O)SC3=NC2=O)ccc1OC(=O)c1cccs1	-24%	37%	11	11	25%	?
